# hgDAF12 agonist – activates the H. glycines DAF-12 receptor ligand-binding domain; HEK293 GAL4-hgDAF12 UAS-luciferase reporter, agonist luminescence; normalized to butyrate control; activation, % at 6.8 µM; 370,000 compounds, 1.8% hits; AID 687014;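 active means activation above a cutoff set at the mean of all screened compounds plus 3 SD, cut at about 10% in these data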;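 further: 0% = DMSO wells and 100% = sodium butyrate wells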
# DAX1 inh-1 – inhibits human nuclear receptor DAX1; inhibition, % at 6.75 µM; HEK293 Gal4-DAX1 luciferase reporter, luminescence; 340,000 compounds, 0.99% hits;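 active means inhibition above the mean over all tested compounds plus 3 SD, cut at about 4.2% in these data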;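 further: 0% = DAX1-transfected cells with DMSO and 100% = empty-vector control cells with DMSO; inhibition shows as a rise in luminescence from relieved DAX1 repression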
# Target sequence (P51843 207-470 limits assumed): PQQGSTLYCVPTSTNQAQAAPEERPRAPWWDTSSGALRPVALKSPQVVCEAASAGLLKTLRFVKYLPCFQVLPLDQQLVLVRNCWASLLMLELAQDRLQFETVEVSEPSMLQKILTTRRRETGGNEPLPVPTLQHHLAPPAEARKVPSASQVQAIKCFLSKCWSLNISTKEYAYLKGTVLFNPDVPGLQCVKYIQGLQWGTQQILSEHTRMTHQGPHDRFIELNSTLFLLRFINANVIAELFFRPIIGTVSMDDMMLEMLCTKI
# DAX1 inh-2 – DAX1 (NR0B1) inhibition, primary screen; HEK293T StAR-luciferase reporter, SF-1/DAX-1 repression relief; inhibition, % at 6.8 µM; 370,000 compounds, 1.1% hits;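 active means inhibition above the mean over all tested compounds plus 3 SD, cut at about 3.6% in these data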;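 further: 0% = DAX-1 cells with DMSO and 100% = cells lacking DAX-1 with DMSO; higher inhibition means more luminescence from relief of DAX-1 repression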
# hcDAF-12 act – activates DAF-12 receptor from parasite H. contortus; HEK293 hcDAF-12 lit1-tk-luc reporter, luminescence; 0% DMSO, 100% Δ7-dafachronic acid; activation, % at 6.8 µM; 370,000 compounds, 1.4% hits; AID 652067;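 active means activation above the mean of all tested compounds plus 3 SD, cut at about 5.5% in these data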;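 further: 100% = response to 3 µM Δ7-dafachronic acid high control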
# ssDAF12 agonist – S. stercoralis DAF-12 activation, primary screen. HEK293 ssDAF-12/GRIP1 lit1-tk-luc reporter, luminescence; % of 3 µM dafachronic acid response. activation, % at 6.8 µM. 370,000 compounds, 1% hits. AID 652126;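 active means activation above the mean over all tested compounds plus 3 SD, cut at about 0.9% in these data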;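 further: 0% = DMSO-only wells and 100% = 3 µM delta7-dafachronic acid wells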
# LXRb hcDAF ctr – LXR-beta agonism as hcDAF-12 counter-screen; 3,400 tested, under 10 active; shares compounds with hcDAF-12 act; activation, % at 6.8 µM; HEK293 Gal4-LXR tk-luc reporter, luminescence, 24 h; normalized: DMSO 0%, positive control 100%;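 active means mean percent activation of the reporter above a cutoff set as the average over tested compounds plus their standard deviation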
# hcDAF12 ag – hcDAF-12 agonism, confirmation assay; shares compounds with hcDAF-12 act; 3,400 compounds, 61% hits; activation, % at 6.8 µM; HEK293 hcDAF-12 lit1-tk-luc reporter, luminescence; % of Δ7-dafachronic acid response;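 active means mean activation across triplicate tests above the threshold derived from the earlier primary screen, cut at about 5.5% in these data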;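 further: 0% = DMSO only wells and 100% = 3 µM Δ7-dafachronic acid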
# An asterisk follows results filed as active; . = no result given. Sampled rows, rich in hits. Any-hit rate of the full collection: about 4.1%.
SMILES,hgDAF12 agonist,DAX1 inh-1,DAX1 inh-2,hcDAF-12 act,ssDAF12 agonist,LXRb hcDAF ctr,hcDAF12 ag
Cc1c(C)c2c(C)nn(-c3ccccc3)c2[nH]c1=O,3.8,0.7,0.1,3.0,-1.2,.,.
Nc1cc2c3c(cccc3c1)C(=O)N(CCN1CCCC1)C2=O,-6.0,-0.9,-0.9,16.0*,1.8*,0.1,11.8*
NS(=O)(=O)c1ccc(NC(=S)NCc2ccco2)cc1,1.3,1.6,-0.2,7.2*,-0.6,-0.1,4.6
O=C(Nc1nc2c(F)cc(F)cc2s1)c1ccccn1,12.6*,-1.7,2.5,7.0*,0.7,0.7,3.6
CCOC(=O)CC[C@@H]1CC[C@]2(CCCN(Cc3ccc(Cl)cc3)C2)O1,1.9,.,0.4,1.2,-0.5,.,.
Cc1ccc(NC(=O)c2ccc3nc[nH]c3c2)nc1,7.3,1.2,9.6*,8.9*,0.1,1.1,5.1
CC1CCC(NC(=O)CN2C(=O)NC(C)(C)C2=O)CC1 (configuration not stated),-3.3,0.1,0.5,0.8,-0.5,.,.
CN1CCN(C(=O)c2cc3sc4ccccc4c3s2)CC1,13.1*,.,4.5*,7.3*,0.1,1.4,5.4
C/C(=C\C(=S)Nc1ccccc1)Nc1ccc2ccccc2c1,3.0,-0.7,0.5,6.9*,0.1,0.5,5.3
CC(=O)Nc1c(C(=O)Nc2ccc3c(c2)OCO3)oc2ccccc12,8.8,3.3,1.8,7.6*,0.6,1.3,6.8*
COc1ccc(S(=O)(=O)N2CCCc3nc(C)c(C)cc32)cc1,-2.7,.,1.1,-1.4,-0.6,.,.
CN(Cc1ccccc1)C(=O)COC(=O)c1cc(NS(=O)(=O)c2cccs2)ccc1O,-1.4,-1.1,-0.3,-2.0,-1.7,.,.
c1ccc2c(c1)N=C(N1CCN(Cc3ccc4c(c3)OCO4)CC1)c1ccccc1S2,1.1,.,-1.5,-0.9,-1.1,.,.
O/N=C/c1ccccc1OCc1ccccc1F,0.1,-1.1,-0.8,-2.2,0.5,.,.
O=C(c1ccco1)N1CCN(C(=S)Nc2ccc(Br)cc2Cl)CC1,0.0,0.8,-0.3,1.3,-0.5,.,.
CCN(CC)c1ccc(/C=N/N2C(=O)c3ccccc3C2=O)c(O)c1,2.0,0.4,0.1,6.6*,-1.2,-0.1,1.1
O=C(N/N=C\c1cn(-c2ccccc2)nc1-c1ccccc1)c1ccc(Br)o1,4.6,-0.9,-0.5,9.4*,-0.2,0.0,3.9
CC(C)(C)N1CCC1CN (configuration not stated),2.4,0.2,-0.3,-2.1,-1.8,.,.
Cc1cnc(NC(=O)CSc2nnc(-c3ccccc3)o2)s1,6.7,6.4*,3.3,8.4*,0.0,0.7,4.5
COc1ccc(NC(=O)c2sc(SC)nc2N)cc1,12.8*,1.1,1.2,7.3*,1.3*,0.6,9.2*
COc1ccc(-c2cc3ccccc3n2CC(O)Cn2nc(C)cc2C)cc1 (configuration not stated),-0.8,-1.5,-0.7,-0.4,-0.6,.,.
COc1cc2c(c(OC)c1OC)-c1ccc(N(C)CC(OC)OC)c(=O)cc1[C@@H](NC(C)=O)CC2,-3.3,-1.1,0.4,1.1,-0.2,.,.
COc1ccc(C(=O)C[n+]2ccc3c(c2)nc(Cc2ccccc2)n3C)cc1,-1.4,.,-0.3,-1.1,-1.0,.,.
CSC1=NC(C(Cl)(Cl)Cl)N=C(c2ccc(C)cc2)N1 (configuration not stated),-3.7,-1.3,-2.5,-0.4,-1.2,.,.
Cc1cc(C)c(NC(=O)COC(=O)c2nc3nccc(C)n3n2)c(Cl)c1,0.4,-0.4,-2.1,-1.0,-0.8,.,.
SMILES,hgDAF12 agonist,DAX1 inh-1,DAX1 inh-2,hcDAF-12 act,ssDAF12 agonist,LXRb hcDAF ctr,hcDAF12 ag
COc1ccccc1N1C(=O)C(Cl)=C(Nc2ccccc2O)C1=O,-0.2,1.1,-0.1,7.1*,1.5*,0.0,2.6
CN1CCN(CCCNC(=O)Cn2nc(-c3ccccc3)ccc2=O)CC1,1.9,-0.2,1.3,8.5*,-1.5,-0.3,0.4
O=c1c(-c2cccc3ccccc23)[n+]([O-])c2ccccc2n1O,2.9,-1.7,-0.8,7.3*,-0.1,0.0,5.9*
Cc1c(C(=O)Nc2nc3ccccc3[nH]2)oc2c(Cl)cccc12,3.2,0.1,1.1,8.7*,1.0*,0.8,9.2*
O=C(/C=C/c1ccco1)Nc1ccc(-c2nc3ccccc3[nH]2)cc1,-4.4,-1.1,-1.1,-3.6,-1.2,.,.
CC(C)C(NC(=O)[C@H](Cc1ccc(O)cc1)NC(=O)OC(C)(C)C)P(=O)(O)OC(Cc1ccccc1)C(=O)O (some centres not stated),0.7,.,.,-0.8,-1.9,.,.
O=[N+]([O-])c1ccc(-c2ccc(C=Nc3cccc4ccccc34)o2)cc1,1.9,-0.3,0.8,6.8*,0.0,-0.1,0.6
CCN1CCN(c2ccc(S(=O)(=O)N3CCOCC3)cc2NC(=O)COc2ccc(F)cc2Cl)CC1,-1.6,0.0,-1.4,0.8,-0.8,.,.
CCOc1ccc(-c2nc(CCl)cs2)cc1,12.7*,2.5,2.1,9.1*,-1.1,0.5,2.8
Oc1ccccc1-c1nc(N2CCN(Cc3ccccc3)CC2)c2ccccc2n1,5.6,-0.8,0.5,8.5*,0.3,0.2,4.2
CC(C)N1CCCCC(NC(=O)c2ccc(F)cc2)C1=O (configuration not stated),0.1,.,-0.2,-0.6,-0.8,.,.
Cc1c(C(=O)Nc2ccccn2)oc2c(Cl)cccc12,2.1,3.5,0.1,8.8*,2.0*,0.2,6.5*
Cc1onc(-c2ccc(Cl)cc2)c1-c1ccn(S(=O)(=O)c2cccc(Cl)c2)n1,2.8,.,-1.6,0.4,-1.5,.,.
COc1ccc(OC)c(Nc2nc(-c3cccs3)cs2)c1,3.6,-0.6,0.5,7.4*,0.9*,-0.1,4.6
COC(=O)C1=NN(c2ccccc2OC)C2C(=O)N(c3ccccc3OC)C(=O)C12 (configuration not stated),2.1,0.2,0.8,7.2*,0.2,-0.1,-0.1
CSc1nnc(NC(=O)C2CCCCC2)s1,2.2,-0.5,0.4,0.5,-0.1,.,.
Cc1cc(N)n(-c2ccc(C)c(C)c2)n1,8.2,0.9,1.2,7.1*,0.2,0.2,4.8
COc1ccccc1N1CCN(/N=C/c2cc(OC)c(OC)c(OC)c2)CC1,-2.0,1.8,-0.1,-1.4,-1.7,.,.
